LMNA splice mod: qHTS Assay for Modulators of Lamin A Splicing. AID 1487, 2009. HeLa LMNA splicing GFP/RFP minigene ratio, 48 h. Potency, µM (doses to about 46.1 µM), inactives show top-dose ratio change, negative = inhibition, hits mostly inhibitors. 0.01% of 200,000 active; active = well fitted inhibition curve with a large enough effect in the signal ratio, with a control signal flat, not every such curve was filed as active; inconclusive = small, poorly fitted or top-dose-only effect, or effect the other way, or a change in a side signal; the % refers to the signal ratio; also: % is scaled to controls: 0 for no effect and ±100 for the full control effect
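Read-out is the ratio of GFP to DsRed2 object intensity, acquired by 488 nm laser-scanning cytometry on HeLa lamin A-EGFP minigene reporter cells. Compound incubation 48 hrs at 37 °C in Opti-MEM with 2% FBS; DMSO 0.5% final.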
HttQ103 aggreg: qHTS Multiplex Assay to Identify Dual Action Probes in a Cell Model of Huntington: Aggregate Formation (GFP). PC12 HttQ103-GFP aggregates, Acumen cytometry, 40 h. 1.1% of 220,000 active. Potency, µM (top dose mostly 46.1 µM), for inactives: at the highest dose activity change, negative = inhibition, actives largely listed as inhibitors. AID 1688, 2009; active = well fitted curve in the direction sought with a large enough effect; inconclusive = small, poorly fitted or top-dose-only effect, or another doubt; inactive = no such curve, though single readings can be large; an effect the other way counts as inactive or inconclusive; also: % is scaled to controls: 0 for no effect and ±100 for the full control effect; nearly all actives have a fitted effect of over 60% in size
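Aggregate formation scored by laser-scanning cytometer (488 excitation, 500–530 emission) in lysed PC12 cells expressing Q103-GFP after 100 nM tebufenozide induction; library tested in dose series, with ATPLite reagent added in the multiplex.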
HPGD block: qHTS Assay for Inhibitors of HPGD (15-Hydroxyprostaglandin Dehydrogenase) | Potency, µM, for the others: at the highest dose activity change, negative = inhibition, usual class: inhibitors | 4.3% of 150,000 active | purified HPGD, NADH fluorescence kinetic, PGE2 substrate | 15-hydroxyprostaglandin dehydrogenase [NAD(+)] (Homo sapiens), P15428; also: % is scaled to controls: 0 for no effect and ±100 for the full control effect
Target sequence (P15428 whole entry, looked up): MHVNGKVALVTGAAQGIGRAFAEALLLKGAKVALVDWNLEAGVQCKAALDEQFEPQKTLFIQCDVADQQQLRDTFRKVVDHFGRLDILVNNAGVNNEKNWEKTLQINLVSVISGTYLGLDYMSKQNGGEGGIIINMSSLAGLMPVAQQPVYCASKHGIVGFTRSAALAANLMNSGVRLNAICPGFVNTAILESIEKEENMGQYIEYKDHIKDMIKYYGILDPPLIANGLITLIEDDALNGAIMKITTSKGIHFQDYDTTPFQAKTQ
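20 nM HPGD preincubated 15 min at room temperature with compound in 50 mM Tris-HCl pH 8, 0.01% Tween 20. Started with 1 mM NAD+ and 30 uM prostaglandin E2; NADH fluorescence (360/450 nm) read 5 times over 30-s intervals, last minus first.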
HTT ATP protect: qHTS Multiplex Assay to Identify Dual Action Probes in a Cell Model of Huntington: Cytoprotection (ATP) | PC12 HTT-Q103 induced, cytoprotection, ATP luminescence, 40 h | Potency, µM (highest dose often 56.4 µM), for the others: cytoprotection (ATP increase), usual class: activators | 0.14% of 230,000 active; active = well fitted curve in the direction sought with a large enough effect; inconclusive = small, poorly fitted or top-dose-only effect, or another doubt; inactive = no such curve, though single readings can be large; an effect the other way counts as inactive or inconclusive; also: % of control where 0% means no effect; nearly all actives have a fitted effect of over 45% in size
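Stable PC12 Q103-GFP cells in serum-supplemented, phenol red-free DMEM; induction by tebufenozide at 100 nM final; compound dose series; cell viability quantified luminescently from ATP.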
ALDH1A1 inh: qHTS Assay for Inhibitors of Aldehyde Dehydrogenase 1 (ALDH1A1) | Purified ALDH1A1, NADH fluorescence, propionaldehyde substrate | Potency, µM (doses to about 75.3 µM), without a hit: top-dose activity, negative = inhibition, most hits filed as inhibitors | 7.3% of 220,000 active | Aldehyde dehydrogenase 1A1 (Homo sapiens), P00352;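 also: plate controls were no enzyme wells and a reference inhibitor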
Target sequence (P00352 whole entry, looked up): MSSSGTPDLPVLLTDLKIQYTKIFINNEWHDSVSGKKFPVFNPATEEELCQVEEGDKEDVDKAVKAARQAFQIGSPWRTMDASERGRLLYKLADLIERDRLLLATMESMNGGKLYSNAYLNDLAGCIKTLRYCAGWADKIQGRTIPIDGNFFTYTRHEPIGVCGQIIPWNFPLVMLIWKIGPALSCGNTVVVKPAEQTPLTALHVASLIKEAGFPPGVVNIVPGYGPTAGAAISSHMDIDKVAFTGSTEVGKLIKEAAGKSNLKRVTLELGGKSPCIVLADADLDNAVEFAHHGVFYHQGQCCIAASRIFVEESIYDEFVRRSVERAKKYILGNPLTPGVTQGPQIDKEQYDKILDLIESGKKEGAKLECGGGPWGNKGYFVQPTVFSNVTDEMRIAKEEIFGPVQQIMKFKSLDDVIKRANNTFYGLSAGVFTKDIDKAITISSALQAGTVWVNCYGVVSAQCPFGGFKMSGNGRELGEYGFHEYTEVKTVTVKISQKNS
* marks the source's active call; other numbers are inactive results; ? = inconclusive; . = not tested or not shown; [ ] = another dose, or the depositor's remark. Most compounds without a hit are left out; they make up all but 8.8% or so of the library. Unless noted, calls follow the shape of the dose curve; as a rule, active = well fitted inhibition curve with a large enough effect (not every such curve was filed as active); inconclusive = small, poorly fitted or top-dose-only effect, or another doubt; inactive = no such curve, though single readings can be large or run the other way. Potency is read from the fitted curve at half-maximal effect.

SMILES	LMNA splice mod	HttQ103 aggreg	HPGD block	HTT ATP protect	ALDH1A1 inh
CCN(CC)S(=O)(=O)c1ccc(C(=O)NCCN2C(=O)S/C(=C\c3cccnc3)C2=O)cc1	?	13.9%	.	-37.4%	?
O=C(O)/C=C(/C(=O)O)[C@]12CCN3CC4=CCO[C@@H]5CC(=O)N[C@@H]1C5[C@H]4C[C@H]32 (stereo not given in full)	.	.	-5.0%	.	-2.3%[13.5 µM]
C=CCN1/C(=C(\C#N)C2=NS(=O)(=O)c3ccccc32)N(C)c2ccccc21	-2.5%	-1.5%	14.1µM*	16.8%	-3.8%
O=C(OCn1ncc(Br)c(Br)c1=O)c1ccc(F)cc1	?	3.98µM*	22.4µM*	-98.0%[10 µM]	0.0891µM*
COc1ccc(N2CC(NC(=O)Cc3cccs3)CC2=O)cc1OC (stereo not given)	20.6%[46 µM]	.	.	.	.
CC(=O)c1ccc(N2CCCCC2)c(F)c1	.	-11.1%[9.22 µM]	.	-22.1%[10 µM]	-5.6%
O=C(CSc1nnnn1-c1cccc2c1CCCC2)N1CCOCC1	?	2.1%	?	-7.7%[10 µM]	7.94µM*
Cc1cc(C)c2cc3c(N)c(C(=O)Nc4c(C)[nH]c(=O)[nH]c4=O)sc3nc2c1	-12.2%	-4.5%	?	-12.1%[10 µM]	-6.8%
O=c1c2ccccc2sn1-c1ccc(S(=O)(=O)N2CCCCC2)cc1	.	.	.	18.8%[10 µM]	.
Cc1ccc(S(=O)(=O)N2CCCC2C(=O)O)cc1 (stereo not given)	3.0%	2.5%	-11.3%	6.4%	3.2%
COc1ccc(CCN2C(=O)CN(C3CCCCCC3)C(=O)C2c2ccc(C)cc2)cc1OC (stereo not given)	-5.7%[46 µM]	.	.	.	.
O=C(Cc1cccs1)N1CCCC(c2nc3c(nnn3Cc3ccc(F)cc3)c(=O)[nH]2)C1 (stereo not given)	25.1%	19.9%	28.2µM*	-2.5%[10 µM]	0.8%
Cc1c(C(=O)NN)nc2ccccn12	-14.0%	-16.2%	-11.6%	14.4%[1.9 µM]	4.47µM*
CCN(Cc1ccccc1)S(=O)(=O)c1ccc(F)c(C(=O)Nc2cc(C(F)(F)F)ccc2Cl)c1	-16.5%[46 µM]	.	.	.	.
COC(=O)C/C=C/[C@@H](C)[C@H](NC(=O)OCC(Cl)(Cl)Cl)c1ccc2ccccc2c1	.	.	-5.1%	-8.6%	-7.1%
CCOC(=O)c1ccccc1NC1(c2ccc(OC)cc2)C(=O)c2ccccc2C1=O	8.6%[46 µM]	.	.	.	.
Cc1cccc(-c2nc3ccccc3c(=O)n2NC(=S)N(C)C)c1	-3.8%	16.9%	15.8µM*	9.5%[10 µM]	8.91µM*
CC(C)NC(=O)c1onc(CSc2ccc(F)c(F)c2)c1C(=O)O	-6.0%[0.0737 µM]	3.8%	-21.4%	11.2%	22.4µM*
O=C(CSc1ncccc1C(=O)Oc1ccccc1Cl)Nc1ccc(C(F)(F)F)cc1Cl	1.9%[46 µM]	.	.	.	.
COc1ccc(/C=N/Nc2snc(SC)c2C#N)cc1OC	15.3%	-7.0%	?	-23.7%	?
Cc1ccc(/C([O-])=C(/C(=S)Nc2ccc(SC(F)F)cc2)[n+]2ccccc2)cc1[N+](=O)[O-]	-4.5%[46 µM]	-24.7%	.	-4.7%[10 µM]	4.47µM*
CC1(C)Cc2nc3nc(SCC(=O)NCc4ccccc4)n(-c4ccccc4)c(=O)c3cc2CO1	1.7%	18.1%	-7.4%	0.6%	3.55µM*
CC(CCCC(C)(C)O)NCc1cn[nH]c1-c1ccc2c(c1)OCO2 (stereo not given)	.	-12.5%	.	-11.4%	0.1%
Nc1cc(N)cc(C(=O)OCC(=O)Nc2cc(S(=O)(=O)N3CCCCC3)ccc2Cl)c1	.	24.5%	.	.	-7.9%
CC(C)C[C@H](NC(=O)C1OC1C(=O)O)C(=O)NCCCCN=C(N)N (stereo not given in full)	?	.	-5.7%	.	-3.8%
SMILES	LMNA splice mod	HttQ103 aggreg	HPGD block	HTT ATP protect	ALDH1A1 inh
CC(=O)c1cc(C#N)c(SCC(=O)OC(C)(C)C)nc1C	10.6%	12.1%	-27.4%	-15.2%[0.074 µM]	6.31µM*
O=c1[nH]c(=O)n([C@@H]2O[C@H](CO)[C@@H](O)[C@H]2O)cc1F	.	.	1.0%	-102.4%[1.9 µM]	-1.7%
COc1ccc(N2C(=O)C3CCCN3C2c2ccccc2Cl)cc1 (stereo not given)	-2.9%	3.0%	-20.1%	7.2%	10µM*
Cc1cc(C(=O)COC(=O)c2ccccc2Br)c(C)n1CC1CCCO1 (stereo not given)	.	40.5%[9.22 µM]	.	-27.1%[10 µM]	.
CC(C)CNC1=CC(=O)CC(c2ccco2)C1 (stereo not given)	-0.8%	15.9%	-24.3%	4.1%	14.1µM*
O=C(O)/C=C/C(=O)Nc1ccc(SC(F)(F)C(F)(F)C(F)(F)F)cc1	?	-1.4%	.	-56.8%	28.2µM*
O=C(OCc1ccc2c(c1)OCO2)c1cccc(S(=O)(=O)N2CCCCC2)c1	22.7%	-5.2%	?	1.2%	7.08µM*
O=C(c1ccccc1)c1cc(F)c(N2CCOCC2)cc1Cl	16.1%	-25.6%	20µM*	-15.9%	0.5%
CC(OC(=O)c1oc2ccccc2c1COc1ccccc1)C(N)=O (stereo not given)	15.4%[46 µM]	5.0%	.	-24.6%	2.24µM*
CCN1C(=O)/C(=C\c2ccc(-c3ccc([N+](=O)[O-])cc3OC)o2)SC1=Nc1cccc(C(=O)O)c1	?	0.9%	.	.	0.631µM*
CCCCOC(=O)c1ccc(O)cc1	?	6.7%	-16.5%	?	16.1%
COc1ccc(/C=N/NC(=O)CCn2cnc(-c3ccccc3)c2-c2ccccc2)cc1OC	?	25.7%	-6.7%	-43.8%[10 µM]	28.2µM*
O=C(O)CNc1nc(-c2ccccc2)nc2c1oc1ccccc12	.	-26.4%[9.22 µM]	.	-15.3%[10 µM]	.
O=C(CSc1ccccn1)c1ccc(F)cc1	10.1%	9.5%	25.1µM*	-5.8%	?
O=S(=O)(c1ccc(Br)cc1)N1CCn2cccc2C1c1ccc(Br)cc1 (stereo not given)	0.8%[46 µM]	.	.	.	.
Cc1cccc(CN2C(=O)CCSc3ccc(Cl)cc32)c1	-3.6%	-20.3%	-9.7%	5.4%	14.1µM*
Cc1onc(-c2c(Cl)cccc2Cl)c1C(=O)c1ccc(F)cc1	.	17.5%[9.22 µM]	.	14.2%[10 µM]	.
CCCCNC(=O)c1ccc2c(c1)ncn2C1CCCC1	3.6%	-0.1%	8.91µM*	-28.2%	-4.9%
CCCn1c(C)nc2c(NCCCCN(C)C)nc(C)nc21	.	.	-5.2%	21.3%	3.9%
Cc1ccc(C(C(=O)NC(C)(C)C)N(C(=O)c2csnn2)C2CC2)cc1 (stereo not given)	-5.8%	-10.1%	0.5%	12.2%[10 µM]	9.9%
